Experiment [1] can be described thus: qHTS assay to identify small molecule agonists of the vitamin D receptor (VDR) signaling pathway - cell viability counter screen (AID 743224). Further: nearly all actives have a fitted effect of over 50% in size. Further: potency means the concentration at half of the fitted maximal effect. The method in brief: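 VDR-bla cell line, quantitative HTS format; 16 h compound incubation (37C, 5% CO2); ATP-based CellTiter-Glo luminescence measured in the reporter assay wells.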
On the technique in general: Quantitative high-throughput screening tests each substance at several concentrations.

Experiment [2] in a line: qHTS assay to identify small molecule agonists of the NFkB signaling pathway (AID 1159509; active means well fitted curve in the direction sought with a large enough effect in the signal ratio in the repeat runs, not every such curve was filed as active; the % refers to the signal ratio; further: series mostly up to about 61 µM). The method in brief: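 NFkB-bla ME-180 cells with a beta-lactamase reporter under an NF-kB response element were plated overnight, treated with compounds in DMSO for 5 hr at 37 C, then loaded with FRET substrate for 1.5 hr at room temperature.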
The nature of experiment [3]: qHTS assay to identify small molecule agonists of the NFkB signaling pathway - cell viability counter screen (AID 1159515; calls by dose curve; further: nearly all actives have a fitted effect of over 55% in size; further: potency means the concentration at half of the fitted maximal effect). The method, boiled down: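 Viability in NFkB-bla ME-180 cells was measured by CellTiter-Glo luminescence, 30 min room temperature, in wells already treated 5 hr with compounds and read for reporter FRET.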
The target of experiment [4] is Nuclear receptor ROR-gamma (Homo sapiens) (UniProt P51449). In words: qHTS assay to identify small molecule antagonists of the retinoid-related orphan receptor gamma (ROR-gamma) signaling pathway (AID 1159521; further: nearly all actives have a fitted effect of over 50% in size; further: potency means the concentration at half of the fitted maximal effect). The method in brief:
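Tet-on RORγ CHO cells carrying a ROR response element–luciferase reporter were pretreated with compounds for 2 h, then induced with 1 uM (final) doxycycline hyclate for 16 h at 37 C. Antagonism was read as decreased ONE-Glo luminescence.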

Experiment [5] is described as follows: qHTS assay to identify small molecule agonists of the AP-1 signaling pathway - cell viability counter screen (AID 1159525; calls by dose curve; further: nearly all actives have a fitted effect of over 55% in size; further: potency means the concentration at half of the fitted maximal effect). The method, boiled down: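 AP-1-bla ME-180 cells in Opti-MEM with 0.5% dialyzed FBS, compound exposure 5 h at 37 C in 15-point titration. Viability read in the same wells as ATP content by CellTiter-Glo luminescence, normalised to tetra-n-octylammonium bromide and DMSO controls.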

Experiment [6] is described as follows: qHTS assay to identify small molecule agonists of the AP-1 signaling pathway (AID 1159526; calls by dose curve).
Experiment [7] in a line: qHTS assay to identify small molecule agonists of the endoplasmic reticulum stress response signaling pathway (AID 1159516; active means well fitted activation curve with a large enough effect in the signal ratio in the repeat runs, not every such curve was filed as active; the % refers to the signal ratio). The method, boiled down:
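ER stress element reporter (bla) in HeLa. 1,500 cells/well, overnight attachment; 5 hr compound; 2 hr RT substrate; dual-emission fluorescence.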

The nature of experiment [8]: qHTS assay to identify small molecule agonists of the endoplasmic reticulum stress response signaling pathway - cell viability counter screen (AID 1159517; calls by dose curve;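 further: HeLa cells carrying an ER stress response element beta-lactamase reporter; series mostly up to about 61 µM; nearly all actives have a fitted effect of over 50% in size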). The method, boiled down:
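Counter-screen wells were identical to the reporter wells. Cells were plated at 1,500 per well and dosed for 5 hr, then read for luminescence 30 min after CellTiter-Glo addition.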

Experiment [9] in a line: qHTS assay to identify small molecule antagonists of the retinoid-related orphan receptor gamma (ROR-gamma) signaling pathway - cell viability counter screen (AID 1159520). Further: nearly all actives have a fitted effect of over 50% in size. Further: potency means the concentration at half of the fitted maximal effect. The method in brief: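 Tet-on ROR gamma CHO cells were given compounds for 2 hr, then doxycycline hyclate at 1 uM final, and incubated 16 hr at 37 C. Viability was measured as ATP content by CellTiter-Glo luminescence.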

Experiment [10] can be described thus: qHTS assay to identify small molecule antagonists of the vitamin D receptor (VDR) signaling pathway - cell viability counter screen (AID 743225). Further: nearly all actives have a fitted effect of over 50% in size. The method in brief: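 VDR-bla HEK 293T cells, 4 h pre-incubation at 37C, then compound plus 1-alpha,25-dihydroxyvitamin D3 (3 nM final) for 16 h. After the beta-lactamase FRET read, CellTiter-Glo was added to the same wells; luminescence after 30 min at room temperature.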

The structures appear in SMILES notation. Results filed as inconclusive are left out. Activity calls are given as the source filed them. Unless noted, the call rests on the fitted dose curve; in most records, active means well fitted curve in the direction sought with a large enough effect in the repeat runs; inconclusive means weak or mixed curves; inactive means no such curve, though single readings can be large; an effect the other way counts as inactive or inconclusive.

For `O=C(O)C1(c2ccc3c(c2)OC[C@H](Cc2ccc(-c4ccccc4)cc2)[C@H]3O)CCCC1`, the Potency is 49 µM (active) in [1] and 54.5 µM (active) in experiment [4]. Further, the molecule was classed as inactive in experiment [2] and in experiment [6]. The Potency entry in experiment [3] and in experiment [5] was “inactive” throughout.

Consider `CCOP(=O)(OCC)SCCSCC`, for which the Potency result in [1], in [8], in experiment [9], in experiment [4] and in experiment [5] was “inactive” each time. Moreover, the outcome in [2], in experiment [7] and in [6] was inactive.

Regarding `CCCCOC(=O)c1ccccc1C(=O)OCc1ccccc1`, the Potency entry in experiment [1], in experiment [8], in experiment [9], in experiment [4] and in [5] was “inactive” throughout. Further, the call in experiment [2], in [7] and in [6] was inactive.

As for `C[C@H]1CNCCc2ccc(Cl)cc21`, the Potency entry in experiment [1], in experiment [10], in [3], in experiment [9], in [4] and in [5] was “inactive” in each case. The outcome in experiment [2] was inactive.

For the molecule `CCC(Br)(CC)C(=O)NC(N)=O`, the Potency result in [1], in experiment [10], in [8], in experiment [9], in [4] and in experiment [5] was “inactive” each time. In addition, the outcome in experiment [2], in experiment [7] and in experiment [6] was inactive.

As to `S=C=NCc1ccccc1`, the Potency entry in experiment [10], in experiment [3], in experiment [4] and in experiment [5] was “inactive” each time. The molecule was called inactive in experiment [2].

On to `O=C=Nc1ccc(Cl)cc1`, for which the call in [2], in [7] and in experiment [6] was inactive. In addition, the Potency entry in experiment [8], in experiment [9], in [4] and in experiment [5] was “inactive” in each case.

Consider `O=Cc1ccc(Cl)cc1Cl`, for which the Potency entry in [1], in experiment [10], in [8], in [9], in [4] and in [5] was “inactive” throughout. Further, the molecule was classed as inactive in [2], in experiment [7] and in experiment [6].

As to `Clc1cccc2ccccc12`, the Potency entry in experiment [1], in [10], in experiment [8], in [9], in experiment [4] and in experiment [5] was “inactive” each time. For the same molecule, the molecule was called inactive in [2], in experiment [7] and in [6].

On to `IC(I)=C(I)I`, for which the Potency was 11 µM (active) in experiment [1]; 54.9 µM (active) in experiment [3]; 3.86 µM (active) in experiment [9]; 2.73 µM (active) in [4]; 24.5 µM (active) in [5]. Further, the call in experiment [2] was inactive.

For `N#Cc1cc(I)c(O)c(I)c1`, the molecule was called inactive in experiment [2], in experiment [7] and in experiment [6]. For the same molecule, the Potency entry in [8], in [9] and in experiment [5] was “inactive” each time. Besides, in experiment [4], the Potency is 24.3 µM (active).

Take `BrCC(Br)C1CCC(Br)C(Br)C1` (stereo unspecified): the Potency result in [10], in experiment [3], in [9] and in experiment [5] was “inactive” each time. In addition, the molecule was classed as inactive in experiment [2].

Consider `C=CC(=O)OCC(C)C`, for which the Potency entry in experiment [1], in experiment [8], in experiment [9], in experiment [4] and in [5] was “inactive” throughout. Also, the molecule was called inactive in experiment [2], in experiment [7] and in experiment [6].

On to `N#C/C(N)=C(/N)C#N`, for which the Potency entry in experiment [1], in [8], in [9], in [4] and in experiment [5] was “inactive” each time. Further, the call in experiment [2], in [7] and in experiment [6] was inactive.

Turning to `NC(=O)C(Cl)(Cl)Cl`, the Potency result in experiment [1], in [10], in [8], in experiment [9], in experiment [4] and in experiment [5] was “inactive” each time. The outcome in [2], in [7] and in experiment [6] was inactive.

As for `CCC(C)(NC(=O)c1cc(Cl)c(C)c(Cl)c1)C(=O)CCl` (stereo unspecified), the results for the Potency in [1], in experiment [9] and in experiment [4] were 55.3 µM (active), 21.8 µM (active) and 6.15 µM (active), respectively. The outcome in [2] was inactive. Besides, the Potency entry in experiment [3] was “inactive”.

With `C=C(C#N)CCC#N`, the Potency entry in experiment [1], in experiment [8], in experiment [9], in [4] and in experiment [5] was “inactive” each time. For the same molecule, the molecule was classed as inactive in experiment [2], in [7] and in experiment [6].

Regarding `CC(C)(CCl)C(=O)Cl`, the Potency result in experiment [1], in experiment [8], in experiment [9], in experiment [4] and in experiment [5] was “inactive” in each case. Also, the molecule was classed as inactive in experiment [2] and in [7].

For `CCCCC(CC)COP(=O)(Oc1ccccc1)Oc1ccccc1` (stereo unspecified), the result in experiment [2] and in experiment [7] was inactive. Besides, the Potency entry in experiment [8], in [9], in experiment [4] and in [5] was “inactive” in each case.

`CC(=O)C(C)(C)C`: the Potency entry in [1], in [3], in [9] and in experiment [5] was “inactive” throughout. Moreover, the result in [2] and in experiment [6] was inactive.

As for `O=S1OC[C@@H]2[C@H](CO1)[C@]1(Cl)C(Cl)=C(Cl)[C@@]2(Cl)C1(Cl)Cl` (stereo partly specified), the Potency in experiment [1] was 49 µM (active); in [4] it was 54.5 µM (active). For the same molecule, the Potency entry in experiment [10], in experiment [3] and in experiment [9] was “inactive” throughout. Further, the result in experiment [2] was inactive.

For the molecule `C=CC(C)=O`, the Potency result in experiment [1], in [10], in experiment [3], in [9] and in experiment [5] was “inactive” throughout. For the same molecule, the result in experiment [2] and in [6] was inactive.
